According to PubChem BioAssay AID1240 (Sanford-Burnham Center for Chemical Genomics, 2008):
The campaign covered roughly 50,000 compounds. About 800 (1.6%) showed an effect of 50% or more. The sample as a whole holds a higher share of strong results than the screen did.

target: Bcl-2-like protein 10 (Homo sapiens) (UniProt Q9HD36); assay: Phenotype converters, Bcl-B/TR3 peptide binding displacement, primary biochemical FP (AID 1240); conditions: GST-Bcl-B / FITC-TR3 peptide fluorescence polarization; stronger effect = higher value; compound at 3.75 mg/L;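 note: 0% = Bcl-B with tracer peptide and DMSO and 100% = tracer peptide lacking Bcl-B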
Sequence (Q9HD36 whole entry, looked up): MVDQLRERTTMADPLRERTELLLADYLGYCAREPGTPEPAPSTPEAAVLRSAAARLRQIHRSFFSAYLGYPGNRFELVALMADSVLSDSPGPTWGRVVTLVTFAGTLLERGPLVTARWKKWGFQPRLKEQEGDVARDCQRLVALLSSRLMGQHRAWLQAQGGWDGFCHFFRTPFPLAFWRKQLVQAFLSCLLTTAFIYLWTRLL

**Q.** For `O=C1NC(=O)/C(=C\c2ccc(O)cc2)S1`, which displacement is on record?
**A.** 1.8%

**Q.** `Nc1nonc1-c1ncc(-c2ccc(Br)cc2)nn1` was tested. Which displacement did it give?
**A.** 30.1%

**Q.** `Cc1ccc2c(c1)NC(c1ccc(F)cc1)C1=C(CC(C)(C)CC1=O)N2` (centres undefined) was tested. Which displacement did it give?
**A.** 17.8%

**Q.** With `N#CC(C#N)=Cc1cn(CC(=O)Nc2ccccc2)c2ccccc12` as the compound, how does the displacement read?
**A.** -17.6%

**Q.** How did the displacement turn out when `CCN(CC)CCN1C(=O)C(O)=C(C(=O)/C=C/c2ccccc2)C1c1ccc(Br)cc1` (centres undefined) was run?
**A.** 11.4%

**Q.** How did the displacement turn out when `Cc1ccc(/C=C/C(=O)Nc2cccc3cccnc23)o1` was run?
**A.** 91.4%

**Q.** For `CCCOc1ccccc1/C=C1\N=C(c2ccccc2)OC1=O`, which displacement is on record?
**A.** 64%

**Q.** `COc1ccc(C2=NN(C(C)=O)C(c3ccccc3OC)C2)cc1` (centres undefined) was tested. Which displacement did it give?
**A.** 2.3%

**Q.** Which displacement does the source give for `CN1CCN(C(=O)CCN2C(=O)/C(=C/c3cccs3)SC2=S)CC1` here?
**A.** 0.2%

**Q.** Which displacement does the source give for `CCOc1ccc(/C=C2\C(=O)NC(=O)N(c3ccccc3C)C2=O)cc1Cl` here?
**A.** 0.3%

**Q.** Which displacement does the source give for `Cn1c(/C=C/c2cn(Cc3ccccc3)c3ccccc23)nc2ccccc2c1=O` here?
**A.** 17.3%

**Q.** Which displacement does the source give for `O=C(COc1ccccc1Cl)N1CCN(c2ccc([N+](=O)[O-])cc2)CC1` here?
**A.** -3.3%

**Q.** How did the displacement turn out when `COc1cccc(-n2c(O)c(/C=C3\C=c4ccccc4=N3)c(=O)[nH]c2=O)c1` was run?
**A.** -0.4%

**Q.** How did the displacement turn out when `CCc1ccc(/C=C2\C(=O)NN(c3ccc(Cl)c(Cl)c3)C2=O)cc1` was run?
**A.** 5.7%

**Q.** `Nc1ncc(-c2ccc([N+](=O)[O-])cc2)cn1` was tested. Which displacement did it give?
**A.** -4.1%

**Q.** For `CCOC(=O)C1=C(C)N=c2s/c(=C\c3ccc(C(=O)O)cc3)c(=O)n2C1c1ccc(OC)c(OC)c1` (centres undefined), which displacement is on record?
**A.** -22.8%

**Q.** `CS(=O)(=O)N(CC(=O)NCc1ccncc1)c1ccc(Oc2ccccc2)cc1` was tested. Which displacement did it give?
**A.** 10.2%

**Q.** Which displacement does the source give for `O=C1c2ccccc2-c2onc3ccc(N4CCCCC4)c1c23` here?
**A.** 145%

**Q.** For `Cc1ccc(-c2cc(NC(=O)c3ccc(Cl)cc3Cl)n[nH]2)cc1`, which displacement is on record?
**A.** 9.9%

**Q.** With `COc1cc(OC)cc(C(=O)Nc2cc(-c3nc4cc(Cl)ccc4o3)ccc2C)c1` as the compound, how does the displacement read?
**A.** 110%

**Q.** How did the displacement turn out when `COC(=O)C(Cc1ccccc1)NC(=O)CCN1C(=O)c2cccc3cccc(c23)C1=O` (centres undefined) was run?
**A.** 15%

**Q.** `CCOc1ccc(N2C(=O)NC(=O)/C(=C\c3ccc(-c4ccc([N+](=O)[O-])cc4OC)o3)C2=O)cc1` was tested. Which displacement did it give?
**A.** 23%

**Q.** How did the displacement turn out when `COC(=O)C(C)N(C(=O)c1ccc(C(=O)c2ccccc2)cc1)c1c(C)cccc1C` (centres undefined) was run?
**A.** 10.7%

**Q.** For `COc1ccc(C2=N/C(=C/c3ccccc3OC)C(=O)N2c2ccccc2)cc1`, which displacement is on record?
**A.** 6.4%

**Q.** For `COc1cc(/C=C2/SC(=S)N(c3ccccc3)C2=O)ccc1OC(=O)c1ccc(F)cc1`, which displacement is on record?
**A.** 4.7%

**Q.** For `CCOC(=O)c1c(NC(=O)c2ccc(Cl)cc2)sc(C(=O)Nc2ccccc2OCC)c1C`, which displacement is on record?
**A.** 3.5%

**Q.** Which displacement does the source give for `O=C(CC1S/C(=N\N=C\c2cccs2)NC1=O)Nc1ccc(C(=O)O)cc1` (centres undefined) here?
**A.** 121%

**Q.** `O=C1C(=C/C=C/c2ccccc2)C(=O)c2ccccc21` was tested. Which displacement did it give?
**A.** 75%

**Q.** How did the displacement turn out when `O=C(CC1S/C(=N\N=C\c2ccco2)NC1=O)Nc1ccc(C(=O)O)cc1` (centres undefined) was run?
**A.** -0.3%
